# An excerpt weighted towards active compounds, which were near 6.7% of everything screened.
# KB-3-1 cytotox = kills parental KB-3-1 adenocarcinoma cells; KB-3-1 viability, CellTiter-Glo ATP luminescence, 72 h; 400,000 tested, 1.4% active; Potency, µM (titrated, usually from 46.1 µM), actives largely listed as cytotoxic; also: nearly all actives have a fitted effect of over 60% in size
#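 Parental KB-3-1 viability, qHTS format: 72 h compound exposure, 37 °C; CellTiter-Glo; media-only wells and DMSO plates as controls; concentration-effect fits on corrected data.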
# KB-V1 cytotox = KB-V1 MDR subline cytotoxicity; AID 1347076; 400,000 tested, 3.4% active; Potency, µM (doses to about 46.1 µM), actives largely listed as cytotoxic; KB-V1 MDR cells viability, CellTiter-Glo, 72 h; also: nearly all actives have a fitted effect of over 60% in size
#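 Following 72 h at 37 degrees C with compound, KB-V1 cell viability was read by CellTiter-Glo luminescence, medium being phenol-red-free DMEM plus 10% FBS; concentration-response parameters came from normalized, curve-fitted qHTS data.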
# PINK1 modulator = modulators of PINK1 expression; PINK1 immunofluorescence, high-content cytometry, 24 h; Potency, µM (highest dose often 76.6 µM), usual class: activators; 410,000 tested, 0.2% active; AID 624263; active = well fitted activation curve with a large enough effect; inconclusive = small, poorly fitted or top-dose-only effect; cell line not stated here; also: nearly all actives have a fitted effect of over 65% in size
#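 Fluorescence from anti-PINK1 antibody, together with nuclear and cell stains, was scanned on a laser-scanning cytometer. Before staining, stable-line cells were incubated 24 hours with compounds at 5 concentrations; primary antibody 12 h at 10 degrees C.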
# MCF10A rereplic = induces DNA re-replication in MCF 10a normal breast cells; MCF 10A DNA re-replication, Hoechst nuclear intensity, 48 h; Potency, µM (doses to about 46.1 µM), hits mostly activators; 350,000 tested, 2.9% active; also: nearly all actives have a fitted effect of over 50% in size
# SW480 rerep = inducers of DNA re-replication in SW480 colon cancer cells. 340,000 tested, 1.8% active. SW480 DNA re-replication, Hoechst DNA content imaging, 48 h. AID 624297. Potency, µM (doses to about 46.1 µM), actives largely listed as activators; also: nearly all actives have a fitted effect of over 55% in size
#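 Per well, 250 cells were exposed to pinned compound for 48 hr. Nuclear DNA was visualised with Hoechst (40 min, 37 C) and total object intensity recorded by fluorescence scanning.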
# Numbers stand for hits; i = inactive; ? = inconclusive; nt = no result shown; [ ] = dose if it differs, or a comment. Unless noted, calls follow the shape of the dose curve; as a rule, active = well fitted curve in the direction sought with a large enough effect; inconclusive = small, poorly fitted or top-dose-only effect, or another doubt; inactive = no such curve, though single readings can be large; an effect the other way counts as inactive or inconclusive.
SMILES,KB-3-1 cytotox,KB-V1 cytotox,PINK1 modulator,MCF10A rereplic,SW480 rerep
CN(C)c1cc[n+](CC(=O)Nc2ccc(Cl)c([N+](=O)[O-])c2)cc1,6.51µM,i,i,?,i
CCCc1cc(NCCOCCO)n2c(nc3ccccc32)c1C#N,i,i,i,nt,nt
O=C(N/N=C/c1cc(Cl)cc([N+](=O)[O-])c1O)NC12CC3CC(CC(C3)C1)C2,?,?,?,18.4µM,i
C/C(=N\O)c1ccc2c3ccccc3n(C)c2c1,2.59µM,?,i,i,i
O=P(OC1CCCCC1)(OC1CCCCC1)C(O)c1ccccc1 (configuration not stated),i,9.2µM,i,i,i
CCOc1ccc(CCNC(=O)c2ccc(CS(=O)(=O)Cc3ccccc3Cl)o2)cc1OCC,i,?,i,nt,nt
CCN1c2ccccc2-c2nc(SCC(=O)Nc3cc(F)ccc3F)ncc2S1(=O)=O,?,i,i,nt,nt
COc1ccc(OC)c(C(=O)c2coc3ccc(O)cc23)c1,?,10µM,i,?,?
CC1CCC(C(C)C)C(OC(=O)COC(=O)c2ccc(N)cc2)C1 (configuration not stated),i,i,i,23µM,i
CCCCOc1ccc(C(=O)C(CN2CCOCC2)c2ccccc2)cc1 (configuration not stated),?,?,i,?,15µM
N#Cc1cc2c(nc1SCC(=O)Nc1sc3c(c1C#N)CCC3)CCC2,i,i,i,?,i[9.22 µM]
COc1ccccc1NS(=O)(=O)c1cc(NC(=S)Nc2cc(C)cc(C)c2)ccc1Cl,?,15µM,45µM,i,i
CCCCCc1c(-c2ccc(Br)cc2)ncn1CCc1ccccc1OC,?,16.4µM,i,nt,nt
CCNc1ncc2nc(-c3cc(F)cc(F)c3)c(=O)n(C[C@H]3CCCO3)c2n1,nt,nt,i,nt,nt
O=[N+]([O-])c1ccc(/C=C/C2=NN(c3ccccc3)C(c3ccco3)C2)o1 (configuration not stated),7.3µM,?,i,i,i
COc1ccc(Cn2c(C(=O)O)c(CNCc3cccs3)c3ccc(C)cc32)cc1,?,i,i,nt,nt
CCn1c2ccccc2c2cc(NC(=O)CSc3nnc(-c4ccccc4)o3)ccc21,i,?,i,?,0.651µM
O=C(O)/C=C/c1cn(-c2ccccc2)nc1-c1ccc(-c2ccc([N+](=O)[O-])cc2)o1,i,i,i,3.3µM,?
CCN(C(=O)C(NS(=O)(=O)c1ccc(Br)s1)c1ccccc1)c1ccc(C)c(C)c1 (configuration not stated),nt,nt,i,nt,nt
COc1ccc(NC2=Nc3cccc4cccc2c34)cc1OC,i,?,i,i,i
CCOc1ccc(N2C(=O)/C(=C/c3cc(OC)c(OC)c(OC)c3)N(CC(=O)OC)C2=S)cc1,i,?,i,23.1µM,i
CCOc1ccc2nc(/N=C/c3c(C)[nH]n(-c4ccccc4)c3=O)sc2c1,?,?,i,i,2.9µM
Cc1ccc(C(=O)Nc2ccc(S(=O)(=O)N3CCc4ccccc43)cc2)o1,i,?,i,i,i
CC1(C(=O)Nc2ccc3c(c2)OCCO3)CCC(=O)N1CCOc1ccccc1 (configuration not stated),i,i,i,nt,nt
Cc1ccc(NC(=O)c2ccc(CN3CCc4ccccc4C3)cc2)cc1,i,4.1µM,i,?,i
SMILES,KB-3-1 cytotox,KB-V1 cytotox,PINK1 modulator,MCF10A rereplic,SW480 rerep
COc1ccccc1CN1CCC2(CCNCC2)CC1,nt,nt,i,nt,nt
Cc1ccc(S(=O)(=O)Nc2cc(=O)[nH]c(SCC(=O)Nc3cccc(C(F)(F)F)c3)n2)cc1,i,i,i,i,i
O=[N+]([O-])c1ccc(O)c(C=Nc2ccc3nc(-c4ccccc4)[nH]c3c2)c1,i,i,i,?,i
Cc1ccc(NC(=S)N/N=C/c2c(C)[nH]c3ccccc23)cc1,i,i,i,18µM,?
CC(=O)c1c(O)c(C)c(O)c2c1OC1=CC(=O)C(C(C)=O)C(=O)C12C (configuration not stated),nt,nt,i,nt,nt
Cn1cnnc1SCC(=O)c1cc2ccccc2oc1=O,i,i,nt,i,i
CC1CCN(c2ccc3c(c2)S(=O)(=O)c2ccccc2C3=O)CC1,i,i,i,18µM,23µM
CC(C(=O)NC(=O)NC1CCCCC1)N1CCN(C(c2ccccc2)c2ccccc2)CC1 (configuration not stated),?,9.2µM,i,i,i
C=C1C[C@@H]2C[C@@H]2CN(S(=O)(=O)c2ccc(C)cc2)[C@@H]1c1ccco1,i,?,i,nt,nt
N#CC1=C(N)Oc2cc(O)ccc2C1c1ccccc1 (configuration not stated),?,18µM,i,?,i
Cc1[nH]c2ccccc2c1/C=C/c1nc2ccccc2c(=O)[nH]1,?,?,i,23.1µM,16.4µM
CCC(C)c1ccccc1N1CC(C(=O)NCCC2=CCCCC2)CC1=O (configuration not stated),i,23.1µM,i,i,i
CC(C)(C)NCc1cccn1-c1sc2c(c1C#N)CCCC2,i,16µM,i,i,i
CCOC(=O)N1CCN(c2c(N3CCN(c4ccc(F)cc4)CC3)c(=O)c2=O)CC1,i,i,i,i,i
COC(=O)c1ccccc1NC(=O)CNc1ccc(F)c(S(=O)(=O)N2CCOCC2)c1,i,?,i,i,i
Fc1ccccc1NC(=S)Nc1ccc(Br)cc1,i,?,?,i,i
Cc1ccccc1-n1nc2c(c1NC(=O)c1c(-c3ccccc3Cl)noc1C)CS(=O)(=O)C2,i,8.2µM,i,i,i
COc1ccc(NC(=O)C2(C)CCCN(C(C)=O)C2)cc1F (configuration not stated),i,i,i,nt,nt
Cc1ccc(OCCCCN2CCCCC2)cc1,i,i,i,i,i
COc1cc(-c2cnc3c(NC=O)cc(-c4cccc(NC(C)=O)c4)cn23)cc(OC)c1OC,0.366µM,i,i,nt,nt
COc1ccc(O)c(/C=C2/SC(=S)N(Cc3ccccc3)C2=O)c1,?,?,i,13µM,i
Nc1cc2ccncc2c2ccccc12,i,?,i,20.6µM,?
CCc1nc(N2CCCC(C)C2)c2oc3ccccc3c2n1 (configuration not stated),?,5.17µM,?,?,i
CCCn1nc(NC(C)=O)c2cc3cccc(C)c3nc21,i,i,i,18µM,18µM
COc1cc(C)c(S(=O)(=O)N2CCOCC2)cc1C,i,i,i,3.3µM,8.2µM
SMILES,KB-3-1 cytotox,KB-V1 cytotox,PINK1 modulator,MCF10A rereplic,SW480 rerep
CCSc1nc2ccccc2n1C(=O)/C=C/c1ccc(OC)c(OC)c1,?,?,i,4.1µM,5.8µM
O=C(/C=C/c1ccc(O)cc1)c1ccc(O)cc1O,?,?,i,14.6µM,i
COc1ccc(-c2onc(C)c2-c2cnn(-c3ccccc3)c2)c(O)c1C,i,i,i,?,?
O=C(COc1coc(CN2CCN(c3ccccc3F)CC2)cc1=O)NCC1CCCO1 (configuration not stated),i,i,i,i,i
CN(Cc1ccccc1)C(=O)c1[nH]cnc1C(=O)NCc1ccccc1,i,i,i,?,i
O=c1cc(-c2ccccc2)n2c(SCc3ccccc3Cl)nnc2[nH]1,nt,nt,i,nt,nt
C=CCOc1ccccc1CNc1ccccc1C,i,i,i,?,8.2µM

# Screening data (PubChem BioAssay)
